Of roughly 8,800 targets only a part is listed; those with a hit were picked by preference. About 0.5% of all pairs of compound and target were hits. Values without a mark were called inactive.
Legend:
Assay in all cases: log2 fold change, soluble protein after heating vs DMSO (PISA); higher = thermal stabilisation; K562 lysate, 10 uM; active = over 0.2 and 3.5 SD of the protein, either way, in both replicates (recomputed)
[1] = compound: C1=CC=C(C=C1)[C@H](COC2=CC3=C(C=C2)NC(=O)N3)NC(=O)C4=CC=CN(C4=O)CC5=CC(=C(C=C5)F)F
How it was run: (§1)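 Quantification was by TMTpro 16plex LC-MS/MS with equalised channel sums, applied to the supernatant after 21,000xg for 90 min. Samples were crude K562 extract at 1 mg/mL protein in PBS pH 7.4 with 1 mM MgCl2, treated with 10 μM compound for 30 min, heated for 3 min across 48°C-58°C, pooled and brought to 0.5% NP-40 at 4°C. Values are log-two fold changes in thermal stability relative to solvent controls, from duplicates.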

[2] = compound: CC1=C(SC2=C1C(=N[C@H](C3=NN=C(N32)C)CC(=O)N)C4=CC=C(C=C4)Cl)C
How it was run: as §1

[3] = compound: CC1=C2C(=CC=C1)N=C(N(C2=O)C3=CC=CC=C3C)CN4C=NC5=C(N=CN=C54)N
How it was run: as §1

[4] = compound: Cc1sc2c(c1C)C(c1ccc(Cl)cc1)=N[C@@H](CC(=O)OC(C)(C)C)c1nnc(C)n1-2
How it was run: as §1

[5] = compound: c1ccc([C@@H]2C[C@H]2NC2CCNCC2)cc1
How it was run: as §1

Sequence of UniProt Q6ZU80 (Q6ZU80 whole entry, looked up): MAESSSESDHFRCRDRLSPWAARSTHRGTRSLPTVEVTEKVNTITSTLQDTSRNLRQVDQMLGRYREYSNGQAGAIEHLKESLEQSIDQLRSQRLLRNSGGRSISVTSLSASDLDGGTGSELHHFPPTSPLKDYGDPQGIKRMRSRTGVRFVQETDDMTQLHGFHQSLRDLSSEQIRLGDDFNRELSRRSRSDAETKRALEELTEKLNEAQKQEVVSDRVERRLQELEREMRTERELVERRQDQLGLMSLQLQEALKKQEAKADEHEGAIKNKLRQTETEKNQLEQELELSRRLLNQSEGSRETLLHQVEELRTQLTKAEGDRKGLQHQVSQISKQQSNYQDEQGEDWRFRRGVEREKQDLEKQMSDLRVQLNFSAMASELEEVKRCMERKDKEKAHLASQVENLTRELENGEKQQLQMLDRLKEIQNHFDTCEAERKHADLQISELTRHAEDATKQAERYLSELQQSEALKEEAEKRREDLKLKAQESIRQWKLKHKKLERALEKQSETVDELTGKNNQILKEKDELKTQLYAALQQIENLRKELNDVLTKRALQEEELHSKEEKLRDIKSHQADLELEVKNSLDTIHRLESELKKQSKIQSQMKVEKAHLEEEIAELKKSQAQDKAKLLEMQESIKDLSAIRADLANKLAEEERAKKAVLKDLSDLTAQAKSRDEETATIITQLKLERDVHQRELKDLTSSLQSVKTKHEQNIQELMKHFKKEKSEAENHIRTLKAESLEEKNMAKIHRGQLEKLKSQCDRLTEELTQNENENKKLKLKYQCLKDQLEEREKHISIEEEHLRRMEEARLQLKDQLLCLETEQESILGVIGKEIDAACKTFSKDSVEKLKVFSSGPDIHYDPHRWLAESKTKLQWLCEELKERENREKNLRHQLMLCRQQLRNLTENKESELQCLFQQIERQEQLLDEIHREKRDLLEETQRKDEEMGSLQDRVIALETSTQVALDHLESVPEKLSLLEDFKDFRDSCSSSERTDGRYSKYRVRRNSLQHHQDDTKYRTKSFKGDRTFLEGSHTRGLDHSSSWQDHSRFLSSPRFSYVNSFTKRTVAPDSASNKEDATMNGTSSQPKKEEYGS
Sequence of UniProt Q99700 (Q99700 whole entry, looked up): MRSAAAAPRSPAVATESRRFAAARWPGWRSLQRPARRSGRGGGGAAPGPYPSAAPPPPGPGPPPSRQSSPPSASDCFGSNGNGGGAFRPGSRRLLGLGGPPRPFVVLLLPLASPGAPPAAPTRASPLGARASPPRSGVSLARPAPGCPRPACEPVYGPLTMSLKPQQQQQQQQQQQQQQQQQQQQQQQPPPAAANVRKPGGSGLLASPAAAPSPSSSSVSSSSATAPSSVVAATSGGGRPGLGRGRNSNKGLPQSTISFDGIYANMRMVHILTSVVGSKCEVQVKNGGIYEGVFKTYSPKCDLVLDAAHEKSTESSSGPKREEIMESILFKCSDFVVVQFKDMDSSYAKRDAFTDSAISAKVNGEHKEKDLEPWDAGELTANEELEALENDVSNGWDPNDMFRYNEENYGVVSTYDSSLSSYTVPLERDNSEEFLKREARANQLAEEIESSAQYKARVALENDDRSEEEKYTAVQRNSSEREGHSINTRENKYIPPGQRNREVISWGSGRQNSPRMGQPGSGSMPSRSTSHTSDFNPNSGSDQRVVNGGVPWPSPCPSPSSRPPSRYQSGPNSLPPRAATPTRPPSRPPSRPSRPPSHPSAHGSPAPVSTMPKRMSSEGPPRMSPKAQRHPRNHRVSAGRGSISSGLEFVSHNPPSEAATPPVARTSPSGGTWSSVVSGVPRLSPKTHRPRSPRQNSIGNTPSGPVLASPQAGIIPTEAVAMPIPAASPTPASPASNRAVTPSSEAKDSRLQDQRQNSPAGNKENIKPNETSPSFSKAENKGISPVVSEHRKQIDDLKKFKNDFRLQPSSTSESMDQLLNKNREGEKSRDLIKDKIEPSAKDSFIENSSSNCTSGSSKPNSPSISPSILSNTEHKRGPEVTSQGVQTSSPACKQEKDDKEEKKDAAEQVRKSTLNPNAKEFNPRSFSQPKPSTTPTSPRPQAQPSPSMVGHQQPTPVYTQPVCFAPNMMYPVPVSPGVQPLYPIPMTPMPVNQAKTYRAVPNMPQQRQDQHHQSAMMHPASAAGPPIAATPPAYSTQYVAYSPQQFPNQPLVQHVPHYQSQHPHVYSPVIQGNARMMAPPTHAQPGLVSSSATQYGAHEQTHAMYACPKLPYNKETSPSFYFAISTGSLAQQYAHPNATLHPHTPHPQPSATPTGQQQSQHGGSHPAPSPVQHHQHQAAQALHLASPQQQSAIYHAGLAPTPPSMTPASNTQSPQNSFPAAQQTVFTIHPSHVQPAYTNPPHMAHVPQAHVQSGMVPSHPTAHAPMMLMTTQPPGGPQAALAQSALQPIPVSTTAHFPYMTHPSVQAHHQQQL
Sequence of UniProt Q9ULG6 (Q9ULG6 whole entry, looked up): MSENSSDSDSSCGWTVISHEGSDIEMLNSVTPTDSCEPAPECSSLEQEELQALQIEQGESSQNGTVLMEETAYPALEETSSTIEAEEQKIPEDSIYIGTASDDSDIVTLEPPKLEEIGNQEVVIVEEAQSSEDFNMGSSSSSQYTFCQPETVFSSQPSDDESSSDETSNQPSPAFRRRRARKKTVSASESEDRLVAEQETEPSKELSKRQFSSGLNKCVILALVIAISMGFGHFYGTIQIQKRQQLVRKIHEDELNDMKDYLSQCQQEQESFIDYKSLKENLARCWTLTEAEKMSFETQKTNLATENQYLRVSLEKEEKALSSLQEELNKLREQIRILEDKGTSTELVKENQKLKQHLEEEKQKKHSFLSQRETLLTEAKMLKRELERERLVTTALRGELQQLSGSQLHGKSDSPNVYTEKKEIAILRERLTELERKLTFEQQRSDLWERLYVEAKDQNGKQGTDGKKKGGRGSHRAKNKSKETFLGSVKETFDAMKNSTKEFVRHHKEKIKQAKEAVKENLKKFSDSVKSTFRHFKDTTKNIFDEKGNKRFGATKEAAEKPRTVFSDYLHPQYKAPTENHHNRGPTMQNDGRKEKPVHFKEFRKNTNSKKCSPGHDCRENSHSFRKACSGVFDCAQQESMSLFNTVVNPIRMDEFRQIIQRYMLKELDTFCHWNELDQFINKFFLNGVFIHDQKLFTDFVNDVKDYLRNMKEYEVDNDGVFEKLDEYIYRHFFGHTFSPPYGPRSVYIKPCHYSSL
Sequence of UniProt Q9BUK0 (Q9BUK0 whole entry, looked up): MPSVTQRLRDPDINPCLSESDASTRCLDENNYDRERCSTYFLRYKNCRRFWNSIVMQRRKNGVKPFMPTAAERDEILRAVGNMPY
Sequence of UniProt O75419 (O75419 whole entry, looked up): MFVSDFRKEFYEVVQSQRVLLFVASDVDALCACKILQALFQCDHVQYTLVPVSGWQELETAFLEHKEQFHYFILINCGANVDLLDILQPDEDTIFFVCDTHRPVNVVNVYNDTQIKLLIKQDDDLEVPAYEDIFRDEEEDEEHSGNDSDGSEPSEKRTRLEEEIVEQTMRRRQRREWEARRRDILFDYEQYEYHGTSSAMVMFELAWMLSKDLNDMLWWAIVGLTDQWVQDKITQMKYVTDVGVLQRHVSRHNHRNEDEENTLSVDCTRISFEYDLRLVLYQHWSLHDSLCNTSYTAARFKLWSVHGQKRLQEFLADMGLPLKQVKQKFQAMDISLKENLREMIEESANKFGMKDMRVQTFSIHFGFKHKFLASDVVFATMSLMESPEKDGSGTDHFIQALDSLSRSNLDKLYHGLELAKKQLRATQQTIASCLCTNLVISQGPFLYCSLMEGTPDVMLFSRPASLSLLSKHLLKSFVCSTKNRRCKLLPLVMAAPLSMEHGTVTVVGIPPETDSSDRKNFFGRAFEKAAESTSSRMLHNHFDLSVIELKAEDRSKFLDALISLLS
Sequence of UniProt O60826 (O60826 whole entry, looked up): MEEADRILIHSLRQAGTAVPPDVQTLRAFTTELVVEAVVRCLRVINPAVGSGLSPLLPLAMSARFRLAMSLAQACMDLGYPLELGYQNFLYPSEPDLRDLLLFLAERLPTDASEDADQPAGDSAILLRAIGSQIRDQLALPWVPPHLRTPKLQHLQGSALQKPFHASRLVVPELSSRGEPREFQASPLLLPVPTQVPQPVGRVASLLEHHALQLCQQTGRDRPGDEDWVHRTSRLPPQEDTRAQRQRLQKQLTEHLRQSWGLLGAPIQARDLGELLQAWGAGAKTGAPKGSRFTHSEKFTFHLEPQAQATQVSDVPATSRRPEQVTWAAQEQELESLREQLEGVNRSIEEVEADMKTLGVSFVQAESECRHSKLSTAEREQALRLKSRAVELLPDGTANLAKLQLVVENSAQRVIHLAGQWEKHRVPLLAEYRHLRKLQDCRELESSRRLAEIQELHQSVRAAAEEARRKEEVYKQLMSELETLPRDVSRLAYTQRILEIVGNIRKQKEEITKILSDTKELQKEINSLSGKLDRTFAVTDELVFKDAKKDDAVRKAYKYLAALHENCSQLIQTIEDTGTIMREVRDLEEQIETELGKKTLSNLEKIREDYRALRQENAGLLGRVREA
Sequence of UniProt Q8N5S9 (Q8N5S9 whole entry, looked up): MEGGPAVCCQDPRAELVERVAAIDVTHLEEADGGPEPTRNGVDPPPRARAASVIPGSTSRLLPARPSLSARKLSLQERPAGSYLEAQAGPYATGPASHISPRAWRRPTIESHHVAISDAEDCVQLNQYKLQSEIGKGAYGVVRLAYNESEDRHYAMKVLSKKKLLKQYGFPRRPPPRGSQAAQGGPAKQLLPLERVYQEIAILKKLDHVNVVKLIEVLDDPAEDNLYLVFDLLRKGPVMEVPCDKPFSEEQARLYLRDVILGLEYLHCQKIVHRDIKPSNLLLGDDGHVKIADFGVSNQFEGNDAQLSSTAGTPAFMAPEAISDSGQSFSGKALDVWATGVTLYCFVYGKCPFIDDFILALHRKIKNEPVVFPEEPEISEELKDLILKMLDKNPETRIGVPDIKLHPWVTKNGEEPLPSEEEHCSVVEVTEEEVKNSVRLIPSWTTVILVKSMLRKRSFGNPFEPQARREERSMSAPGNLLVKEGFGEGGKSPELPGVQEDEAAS
Sequence of UniProt Q9H3K6 (Q9H3K6 whole entry, looked up): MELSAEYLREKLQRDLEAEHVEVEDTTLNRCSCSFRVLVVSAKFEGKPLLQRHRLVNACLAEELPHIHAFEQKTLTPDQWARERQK

Row | Target | log2 fold change [1] | log2 fold change [2] | log2 fold change [3] | log2 fold change [4] | log2 fold change [5]
1 | CDK1 (UniProt P06493) | 0.037 | -0.009 | 0.042 | 0.021 | 0.018
2 | CASP9 (UniProt P55211) | 0.041 | -0.024 | 0.019 | -0.05 | -0.048
3 | CCNB2 (UniProt O95067) | -0.005 | 0.026 | 0.047 | 0.048 | 0.033
4 | BRD3 (UniProt Q15059) | 0.027 | 0.631 (active) | 0.112 | 0.5 (active) | -0.167
5 | CASP6 (UniProt P55212) | 0.004 | 0.011 | 0.015 | 0.009 | -0.005
6 | C3orf33 (UniProt Q6P1S2) | 0.074 | 0.143 | -0.386 | -0.03 | -0.226
7 | CARD11 (UniProt Q9BXL7) | 0.193 | 0.252 | 0 | -0.084 | -0.019
8 | CCNK isoform 4 (UniProt O75909) | -0.018 | -0.045 | -0.026 | -0.047 | -0.175
9 | CCDC22 (UniProt O60826) | -0.009 | 0 | -0.044 | 0.053 | 0.032
10 | ATRIP (UniProt Q8WXE1) | -0.042 | -0.02 | -0.056 | -0.032 | 0.093
11 | CEP128 (UniProt Q6ZU80) | -0.38 | 0.338 | -0.023 | -0.125 | -0.507
12 | CDKN1C (UniProt P49918) | 0.035 | -0.012 | 0.185 | 0.094 | 0.025
13 | CARHSP1 (UniProt Q9Y2V2) | -0.031 | 0.027 | 0.019 | -0.053 | 0.005
14 | ATXN2 (UniProt Q99700) | 0.013 | 0.016 | 0.075 | -0.02 | -0.021
15 | BMS1 (UniProt Q14692) | 0.047 | -0.036 | 0.027 | 0.013 | -0.029
16 | CHD1L (UniProt Q86WJ1) | -0.012 | 0.036 | 0.037 | -0.009 | 0.052
17 | ATP5PF isoform 2 (UniProt P18859) | 0.085 | -0.086 | -0.05 | 0.075 | 0.228
18 | CCPG1 isoform 5 (UniProt Q9ULG6) | -0.069 | -0.118 | 0.046 | -0.082 | -0.026
19 | CDC45 isoform 3 (UniProt O75419) | 0.076 | -0.01 | 0 | -0.018 | 0.026
20 | CDK5RAP1 (UniProt Q96SZ6) | 0.266 (active) | -0.117 | 0.05 | -0.023 | -0.004
21 | BOLA2 (UniProt Q9H3K6) | -0.052 | 0.01 | -0.019 | 0.034 | 0.078
22 | CDK11B (UniProt P21127) | -0.035 | 0.029 | 0.005 | 0.035 | -0.001
23 | CDC123 (UniProt O75794) | -0.035 | 0.02 | -0.038 | 0.073 | 0.004
24 | CDK5RAP2 (UniProt Q96SN8) | 0.018 | 0.038 | 0.041 | -0.026 | 0.072
25 | BCR (UniProt P11274) | -0.03 | 0.005 | -0.014 | 0.007 | 0.027
26 | CALB2 (UniProt P22676) | -0.067 | -0.053 | 0.009 | -0.007 | 0.013

Row | Target | log2 fold change [1] | log2 fold change [2] | log2 fold change [3] | log2 fold change [4] | log2 fold change [5]
27 | ATP9B (UniProt O43861) | 0.109 | -0.028 | 0.015 | -0.019 | -0.079
28 | C1orf112 (UniProt Q9NSG2) | 0.066 | -0.011 | -0.007 | 0.066 | -0.345
29 | BCAR1 isoform 6 (UniProt P56945) | 0.01 | 0.013 | -0.045 | -0.043 | 0.107
30 | AVEN (UniProt Q9NQS1) | 0.205 | 0.025 | 0.003 | 0.013 | -0.058
31 | CHCHD7 isoform 4 (UniProt Q9BUK0) | 0.08 | -0.052 | 0.074 | -0.071 | -0.22
32 | ATAD1 (UniProt Q8NBU5) | -0.052 | 0.032 | -0.015 | -0.092 | 0.002
33 | CAMKK1 isoform 2 (UniProt Q8N5S9) | 0.006 | 0.03 | 0.011 | 0.071 | -0.103
34 | CBX1 (UniProt P83916) | 0.031 | -0.03 | 0.032 | 0.009 | 0.13
35 | BSDC1 (UniProt Q9NW68) | 0.155 | -0.025 | 0.021 | -0.004 | -0.026
36 | CARS isoform 3 (UniProt P49589) | -0.026 | 0.014 | 0.007 | 0.035 | 0.03
37 | CHD3 isoform 3 (UniProt Q12873) | -0.009 | 0.027 | 0.024 | 0.035 | 0.038
38 | CCDC51 (UniProt Q96ER9) | -0.063 | 0.023 | -0.029 | 0.014 | 0.157
39 | CDK17 isoform 2 (UniProt Q00537) | 0.072 | 0.099 | 0.109 | 0.072 | -0.146
40 | BUD23 isoform 3 (UniProt O43709) | 0.076 | 0.03 | 0.021 | 0 | -0.154
41 | AURKA (UniProt O14965) | -0.053 | -0.001 | -0.042 | -0.055 | -0.157
42 | ATP2B4 (UniProt P23634) | -0.021 | 0.036 | 0.059 | 0.029 | -0.081
43 | CARD9 (UniProt Q9H257) | -0.039 | 0.065 | 0.023 | -0.009 | 0.035
44 | CEP152 (UniProt O94986) | 0.024 | -0.236 | 0.01 | 0.008 | -0.028
45 | C3 (UniProt P01024) | 0.013 | 0.054 | 0.132 | -0.035 | -0.03
46 | CCNA2 (UniProt P20248) | 0.013 | -0.006 | -0.003 | -0.021 | -0.068
47 | BLOC1S6 (UniProt Q9UL45) | -0.078 | 0.035 | -0.04 | -0.046 | 0.021
48 | CEPT1 (UniProt Q9Y6K0) | -0.13 | -0.017 | 0.062 | -0.054 | 0.061
49 | CCNYL1 (UniProt Q8N7R7) | -0.007 | -0.089 | -0.009 | -0.058 | -0.079
50 | CARNMT1 (UniProt Q8N4J0) | 0.032 | -0.003 | 0.072 | -0.039 | -0.174
51 | CD63 (UniProt P08962) | 0.006 | 0.001 | -0.008 | -0.13 | -0.242
52 | CES2 isoform 4 (UniProt O00748) | 0.129 | 0.159 | -0.089 | 0.093 | -0.07
